The record followed here is PubChem BioAssay.

“And” between values parts separate entries of the source, which are not always exact repeats. Identical values can stand only once. Inconclusive results are not listed. The source made the active and inactive calls.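 The calls were made as follows, unless noted: active = percent response above 42, roughly 3 SD of non-fluorescent test compounds; inactive = the rest.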

Test [1] can be described thus: yeast TOR pathway RPL19A-GFP modulators, primary screen, cell-based, S. cerevisiae, multiplex flow cytometry (AID 1862; in the data active = percent of DMSO control GFP below about 86%;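 also: lower values mimic rapamycin by blocking the RPL19A rise seen in DMSO cells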). The conditions noted are these: S. cerevisiae RPL19A-GFP strain, flow cytometry fluorescence, 3 h; at 10 µM; stronger effect = lower value. A general note: A flow cytometer gives signals particle by particle.
A short description of test [2]: modulators of MEP2-GFP levels in yeast, primary screen, S. cerevisiae, multiplex flow cytometry (AID 1867;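 active = GFP response, as percent of the DMSO control, above the screen-wide mean plus 3 SD, about 139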;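 also: median GFP channel fluorescence of barcode-gated MEP2-GFP cells measured by flow cytometry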). The conditions noted are these: S. cerevisiae MEP2-GFP strain, 3 h, at 10 µM, stronger effect = higher value, 100% means same as DMSO wells.
Test [3] can be described thus: modulators of CIT2-GFP expression in yeast, primary screen, S. cerevisiae, GFP fusion, multiplex flow cytometry (AID 1870;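 active = percent response above a set limit, the screen-wide mean plus 3 SD, cut at about 130% in these data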;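 also: barcoded CIT2-GFP strain pooled with four other GFP strains with rapamycin as positive control; median GFP fluorescence per well over plate mean of DMSO wells so 100% = DMSO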). The settings on record: 3 h, at 10 µM, stronger effect = higher value.
Test [4] in a line: modulators of LAP4-GFP expression in yeast, primary screen, S. cerevisiae, multiplex flow cytometry (AID 1873;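 active = GFP signal, as percent of the solvent control, above the screen mean plus 3 SD, about 149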). The conditions noted are these: 3 h, at 10 µM, stronger effect = higher value.
Test [5] can be described thus: modulators of AGP1-GFP expression in yeast TOR pathway, primary screen, cell-based, multiplex flow cytometry, S. cerevisiae (AID 1887;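 active = GFP signal above the screen-wide mean plus 3 SD, that is over about 124.5% of the solvent control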;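 also: AGP1-GFP fusion strain of S. cerevisiae within a five-strain barcoded multiplex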). The conditions noted are these: 3 h, at 10 µM, stronger effect = higher value.
Test [6] can be described thus: inhibitors of CD8+ T cell-vesicle binding, pilot screen, LFA-1/ICAM-1 modulator project, MLPCN validation set, flow cytometry (AID 2523;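 active = response below a set limit, under 55% cells CD8-positive and vesicle-bound, and CD8 cells' 90th-percentile brightness under 279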;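 as to vesicle binding response: mean PE anti-B7-1 fluorescence of CD8+ cells relative to row control; 100% = QL9-loaded vesicles with DMSO vehicle in the same plate row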). The settings on record: 2C mouse CD8+ T cells, at 7 µM, stronger effect = lower value; double positive events: measured here: CD8+/vesicle+ event percentage.
Test [7] deals with Integrin beta-1 (Homo sapiens) + Integrin alpha-4 (Homo sapiens) (UniProt P13612+P05556). The test can be described thus: inhibition of HUTS-21 binding to VLA-4, pilot screen, VLA-4 allosteric modulator project, U937 cells, HUTS-21 mAb, flow cytometry, validation set (AID 2674;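 active = inhibition above 50%, about 3 SD of the validation set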;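 also: antibody binding induced by the VLA-4 ligand LDV present at three times its Kd; 0% = LDV ligand with antibody and no compound and 100% = antibody without LDV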). The settings on record: HUTS-21 LIBS mAb binding, at 6.7 µM, stronger effect = higher value, binding induced by LDV ligand.

Test [8] can be described thus: superoxide lowering in aged yeast cells, pilot screen, validation compound set (AID 2706;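 active = superoxide response below 65% of plate, a cut near 3 SD across the whole screen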;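 also: yeast exposed to compound for one week at 30 degrees C before staining; 100% = mean of all compound wells on the same plate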). The conditions noted are these: S. cerevisiae aging, superoxide DHE fluorescence; at 10 µM; stronger effect = lower value.
In test [9] the target is Beta-adrenergic receptor kinase 1 (Homo sapiens) (UniProt P25098). The test can be described thus: GRK2 binders displacing RNA aptamer, biochemical, validation, human GRK2, bead flow cytometry (AID 488806;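 active = aptamer binding inhibition above 30%, about 3 SD of noise from non-fluorescent compounds; inactive = inhibition at or below 30%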). The settings on record: bead-bound GRK2, FAM-aptamer displacement, at 10 µM, stronger effect = higher value.
Test [10] has as its target Beta-2 adrenergic receptor (Homo sapiens) (UniProt P07550). The test can be described thus: beta2AR agonists driving receptor internalization, pilot screen, cell-based, FAP fluorogen, flow cytometry, validation set (AID 504459).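 Also: agonist-driven loss of surface beta2AR via internalization measured by FAP dye flow cytometry.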 The conditions noted are these: Am2.2-beta2AR cells, FAP surface receptor flow cytometry; at 10 µM; stronger effect = higher value.
Test [11] concerns the target AP-2 complex subunit beta (Homo sapiens) (UniProt P63010). The test can be described thus: inhibitors of arrestin peptide binding to AP2, pilot screen, biochemical, validation set, GST-AP2 beads, flow cytometry (AID 504541;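 active = inhibition above 54%, about 3 SD of non-fluorescent compounds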;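 also: AP2 carries R879A mutation and is captured from E. coli lysate; bead-bound FITC arrestin peptide fluorescence measuring arrestin peptide binding to AP2; 0% = DMSO wells and 100% = excess unlabeled arrestin peptide control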). The settings on record: FITC arrestin peptide, at 10 µM, stronger effect = higher value, AP2 beta2 appendage fragment, R879A mutant.
The nature of test [12]: yeast V-ATPase proton transport modulators, S. cerevisiae, pHLuorin, HTS validation (AID 504600; in the data active = response above about 15%;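 also: plate controls were DMSO for no effect and reference compound for full effect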). The conditions noted are these: S. cerevisiae pHLuorin cytosolic pH, at 10 µM, stronger effect = higher value.
Test [13] has as its system anti-desmoglein-3 scFv antibody binding to human DSG3. The test can be described thus: inhibitors of anti-DSG3 scFv binding to DSG3, pilot screen, biochemical, validation compound set, bead-based, flow cytometry (AID 588368;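 active = binding below the plate cutoff, the plate median minus 3 SD, with a reading above zero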;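 also: signal is the median channel fluorescence of bead-bound GFP antibody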). The settings on record: Protein G beads, DSG3-Fc, scFv-GFP binding, at 10 µM, stronger effect = lower value.
A short description of test [14]: inhibitors of fungal efflux pumps CDR1, CDR2, MDR1, pilot screen, validation compound set, multiplex, phenotypic (AID 588506;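 active = efflux inhibition above 0.42, the validation set average plus 4 SD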;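 also: Nile Red retained in cells so higher fluorescence means more efflux inhibition; 0 = negative control wells and 1 = enniatin B 25 µM full block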). The conditions noted are these: S. cerevisiae pump-expressing triplex, Nile Red efflux flow cytometry; at 10 µM; stronger effect = higher value; the pumps come from Candida albicans.
Test [15] concerns the target ATP-binding cassette sub-family B member 6 (Homo sapiens) (UniProt Q9NP58). The test can be described thus: ABCB6 transporter inhibitors, pilot screen, K562-ABCB6 cells, flow cytometry, validation set (AID 588550;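 active = inhibition above the screen-wide mean plus 3 SD, about 51%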;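 also: 0% = DMSO wells and 100% = benzethonium chloride 70 µM positive control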). The conditions noted are these: K562-ABCB6 porphyrin accumulation, 1 h, at 10 µM, stronger effect = higher value.
The nature of test [16]: promoters of myeloid differentiation in arrested cells, primary screen, cell-based, GFP/MAC1 double positive, flow cytometry, validation set (AID 588685;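 active = differentiation response of at least 50%, scaled between solvent and reference control, from cells with both markers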;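 also: compound exposure lasts four days before antibody staining and flow analysis; 0% = DMSO wells and 100% = 5 µM fulvestrant positive control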). The conditions noted are these: ER-HoxA9 marrow cells, stronger effect = higher value, normalized: vehicle 0, fulvestrant 100.

ATP-binding cassette sub-family B member 6 (Homo sapiens), sequence (Q9NP58 whole entry, looked up): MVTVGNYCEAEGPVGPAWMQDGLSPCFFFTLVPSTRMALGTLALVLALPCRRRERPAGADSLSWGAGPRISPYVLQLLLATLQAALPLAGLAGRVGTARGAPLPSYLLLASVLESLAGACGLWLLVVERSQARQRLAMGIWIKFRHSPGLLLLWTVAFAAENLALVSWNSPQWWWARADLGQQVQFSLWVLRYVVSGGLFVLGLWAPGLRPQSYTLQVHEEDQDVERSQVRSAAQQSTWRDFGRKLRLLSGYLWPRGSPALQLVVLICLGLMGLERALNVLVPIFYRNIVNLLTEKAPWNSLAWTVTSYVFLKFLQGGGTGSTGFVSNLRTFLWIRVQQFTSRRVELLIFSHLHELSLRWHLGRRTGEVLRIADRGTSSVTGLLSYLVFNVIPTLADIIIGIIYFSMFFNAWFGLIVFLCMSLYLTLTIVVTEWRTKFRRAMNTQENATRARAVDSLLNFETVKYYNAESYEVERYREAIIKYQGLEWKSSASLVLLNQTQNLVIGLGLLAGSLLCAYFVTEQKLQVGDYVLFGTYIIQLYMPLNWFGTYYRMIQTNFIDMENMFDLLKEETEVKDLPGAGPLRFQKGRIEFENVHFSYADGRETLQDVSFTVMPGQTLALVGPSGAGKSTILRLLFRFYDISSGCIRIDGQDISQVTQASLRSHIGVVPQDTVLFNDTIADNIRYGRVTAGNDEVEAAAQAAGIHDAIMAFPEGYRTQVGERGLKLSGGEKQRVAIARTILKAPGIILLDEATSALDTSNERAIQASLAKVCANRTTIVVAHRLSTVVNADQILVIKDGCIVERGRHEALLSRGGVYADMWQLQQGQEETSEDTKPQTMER
Beta-adrenergic receptor kinase 1 (Homo sapiens), sequence (P25098 whole entry, looked up): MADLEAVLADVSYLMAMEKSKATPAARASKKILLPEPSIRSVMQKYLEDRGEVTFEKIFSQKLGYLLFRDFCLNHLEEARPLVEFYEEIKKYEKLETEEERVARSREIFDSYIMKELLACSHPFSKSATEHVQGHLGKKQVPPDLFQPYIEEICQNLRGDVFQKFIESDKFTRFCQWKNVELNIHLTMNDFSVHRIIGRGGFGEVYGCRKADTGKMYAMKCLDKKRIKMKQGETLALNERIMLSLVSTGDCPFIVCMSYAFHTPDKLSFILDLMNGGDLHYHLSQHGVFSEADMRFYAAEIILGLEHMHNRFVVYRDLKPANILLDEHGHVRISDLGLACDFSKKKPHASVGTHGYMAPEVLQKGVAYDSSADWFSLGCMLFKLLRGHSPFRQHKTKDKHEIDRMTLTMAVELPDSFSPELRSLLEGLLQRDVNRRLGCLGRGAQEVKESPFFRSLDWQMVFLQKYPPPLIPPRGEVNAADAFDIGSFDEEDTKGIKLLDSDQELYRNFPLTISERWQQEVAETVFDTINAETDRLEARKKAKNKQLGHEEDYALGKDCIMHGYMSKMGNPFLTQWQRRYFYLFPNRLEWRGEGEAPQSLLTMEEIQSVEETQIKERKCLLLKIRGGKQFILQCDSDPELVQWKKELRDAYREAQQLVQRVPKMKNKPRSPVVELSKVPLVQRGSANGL
Beta-2 adrenergic receptor (Homo sapiens), sequence (P07550 whole entry, looked up): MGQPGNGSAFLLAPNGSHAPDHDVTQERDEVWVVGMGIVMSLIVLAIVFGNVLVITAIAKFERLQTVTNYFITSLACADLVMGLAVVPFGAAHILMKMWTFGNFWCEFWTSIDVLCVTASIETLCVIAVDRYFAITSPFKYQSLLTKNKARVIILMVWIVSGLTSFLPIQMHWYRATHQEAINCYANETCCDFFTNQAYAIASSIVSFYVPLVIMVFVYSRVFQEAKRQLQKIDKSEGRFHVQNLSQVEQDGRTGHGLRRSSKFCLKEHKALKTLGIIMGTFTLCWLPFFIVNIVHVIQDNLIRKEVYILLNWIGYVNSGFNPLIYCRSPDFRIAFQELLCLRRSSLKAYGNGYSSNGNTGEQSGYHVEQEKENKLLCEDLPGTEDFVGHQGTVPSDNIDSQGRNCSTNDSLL
Integrin beta-1 (Homo sapiens) + Integrin alpha-4 (Homo sapiens), sequence (P05556 whole entry, looked up): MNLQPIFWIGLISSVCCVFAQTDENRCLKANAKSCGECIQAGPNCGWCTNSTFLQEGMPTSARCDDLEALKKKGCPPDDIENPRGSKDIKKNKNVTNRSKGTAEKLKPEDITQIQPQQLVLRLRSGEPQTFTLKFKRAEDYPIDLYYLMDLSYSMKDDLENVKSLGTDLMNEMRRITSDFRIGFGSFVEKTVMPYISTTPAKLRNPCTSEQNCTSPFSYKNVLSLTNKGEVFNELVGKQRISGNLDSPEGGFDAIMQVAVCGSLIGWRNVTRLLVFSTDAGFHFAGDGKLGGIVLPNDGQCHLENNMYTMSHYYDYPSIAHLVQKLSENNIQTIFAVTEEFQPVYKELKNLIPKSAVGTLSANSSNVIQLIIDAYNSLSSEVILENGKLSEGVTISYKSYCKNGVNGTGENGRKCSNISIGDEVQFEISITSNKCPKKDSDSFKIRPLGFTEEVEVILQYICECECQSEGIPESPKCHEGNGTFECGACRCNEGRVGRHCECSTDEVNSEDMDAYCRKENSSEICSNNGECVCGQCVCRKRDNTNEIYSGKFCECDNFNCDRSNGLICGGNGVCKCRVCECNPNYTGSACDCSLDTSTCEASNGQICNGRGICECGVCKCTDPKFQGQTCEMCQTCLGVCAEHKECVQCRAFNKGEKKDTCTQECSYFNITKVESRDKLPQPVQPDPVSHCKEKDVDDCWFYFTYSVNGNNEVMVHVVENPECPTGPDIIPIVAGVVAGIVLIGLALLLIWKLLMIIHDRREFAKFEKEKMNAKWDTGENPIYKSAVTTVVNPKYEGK
Integrin beta-1 (Homo sapiens) + Integrin alpha-4 (Homo sapiens), sequence (P13612 whole entry, looked up): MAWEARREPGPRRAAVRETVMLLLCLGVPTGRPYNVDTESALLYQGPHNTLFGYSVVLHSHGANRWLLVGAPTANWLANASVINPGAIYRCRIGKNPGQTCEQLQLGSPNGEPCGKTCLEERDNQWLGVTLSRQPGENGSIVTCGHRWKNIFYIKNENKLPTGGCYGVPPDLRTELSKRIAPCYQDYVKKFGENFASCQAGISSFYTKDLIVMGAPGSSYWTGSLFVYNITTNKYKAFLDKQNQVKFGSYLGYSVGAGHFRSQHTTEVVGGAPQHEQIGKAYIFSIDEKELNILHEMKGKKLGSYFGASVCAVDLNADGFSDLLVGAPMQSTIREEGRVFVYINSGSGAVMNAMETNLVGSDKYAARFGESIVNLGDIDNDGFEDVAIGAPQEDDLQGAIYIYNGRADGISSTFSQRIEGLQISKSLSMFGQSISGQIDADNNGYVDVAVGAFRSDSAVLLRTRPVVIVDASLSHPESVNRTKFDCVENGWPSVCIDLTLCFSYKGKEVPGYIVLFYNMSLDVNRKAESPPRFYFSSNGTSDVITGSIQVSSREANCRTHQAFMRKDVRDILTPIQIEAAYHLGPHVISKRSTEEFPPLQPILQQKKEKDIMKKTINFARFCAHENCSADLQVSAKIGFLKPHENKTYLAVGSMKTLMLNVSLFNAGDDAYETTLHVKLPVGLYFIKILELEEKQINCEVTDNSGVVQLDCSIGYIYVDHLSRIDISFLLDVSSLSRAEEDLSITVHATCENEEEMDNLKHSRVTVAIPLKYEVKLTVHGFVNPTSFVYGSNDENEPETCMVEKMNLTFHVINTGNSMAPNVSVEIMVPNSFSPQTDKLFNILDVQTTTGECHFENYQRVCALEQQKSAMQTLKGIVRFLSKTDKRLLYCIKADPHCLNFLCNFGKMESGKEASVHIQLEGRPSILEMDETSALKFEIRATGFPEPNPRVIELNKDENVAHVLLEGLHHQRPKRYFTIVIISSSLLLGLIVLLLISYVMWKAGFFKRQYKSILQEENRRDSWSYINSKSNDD
AP-2 complex subunit beta (Homo sapiens), sequence (P63010 whole entry, looked up, the tested form may be a part, one chain of several): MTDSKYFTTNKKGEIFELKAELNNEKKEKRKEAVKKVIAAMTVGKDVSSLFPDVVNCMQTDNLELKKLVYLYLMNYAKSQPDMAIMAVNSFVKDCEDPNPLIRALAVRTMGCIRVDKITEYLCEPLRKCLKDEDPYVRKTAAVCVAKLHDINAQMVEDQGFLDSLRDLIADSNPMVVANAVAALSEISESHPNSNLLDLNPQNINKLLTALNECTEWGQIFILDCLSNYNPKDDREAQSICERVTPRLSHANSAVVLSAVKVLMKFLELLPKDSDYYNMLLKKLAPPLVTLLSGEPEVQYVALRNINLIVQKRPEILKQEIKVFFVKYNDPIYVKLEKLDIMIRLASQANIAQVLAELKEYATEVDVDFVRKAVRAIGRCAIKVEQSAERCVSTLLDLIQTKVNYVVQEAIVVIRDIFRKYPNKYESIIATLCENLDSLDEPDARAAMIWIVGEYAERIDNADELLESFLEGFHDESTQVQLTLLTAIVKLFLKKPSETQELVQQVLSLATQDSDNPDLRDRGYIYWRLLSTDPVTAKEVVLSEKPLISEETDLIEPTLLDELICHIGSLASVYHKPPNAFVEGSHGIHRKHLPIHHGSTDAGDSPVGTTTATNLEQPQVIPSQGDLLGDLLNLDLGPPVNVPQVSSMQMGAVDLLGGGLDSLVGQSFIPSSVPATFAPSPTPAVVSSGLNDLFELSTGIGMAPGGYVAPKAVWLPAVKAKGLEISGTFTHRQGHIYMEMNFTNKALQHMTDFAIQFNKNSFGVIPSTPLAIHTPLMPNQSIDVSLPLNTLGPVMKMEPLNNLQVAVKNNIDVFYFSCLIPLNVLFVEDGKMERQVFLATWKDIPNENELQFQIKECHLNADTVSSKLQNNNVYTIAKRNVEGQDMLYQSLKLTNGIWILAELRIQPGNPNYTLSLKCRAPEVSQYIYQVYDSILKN

For orientation: inhibition means the relative decrease from the control value, in per cent. As to `COc1cc(NS(=O)(=O)c2ccc(N)cc2)nc(OC)n1`, the percent of DMSO control GFP in test [1] is 98.8% (inactive). In addition, the results for the GFP response vs DMSO in test [2] and in [4] were 102% (inactive) and 96.5% (inactive), respectively. Also, the percent response of DMSO control in [3] was 105% (inactive). Besides, the GFP response, % of DMSO in test [5] was 98.2% (inactive). The same molecule gave a double positive events in test [6] of 60.1%. Moreover, the vesicle binding response in test [6] is 102% (inactive). In addition, the results for the inhibition in test [7], in test [11] and in test [15] were -1.74% (inactive), 18.1% (inactive) and -1% (inactive), respectively. Further, the superoxide response (% of plate) in test [8] was 113% (inactive). Moreover, the aptamer binding inhibition in [9] was 3% (inactive). In addition, the response in test [10] is 1.82% (inactive); in test [12], 0.53% (inactive). Besides, the binding (% of control) in test [13] was 96.4% (inactive). Also, the efflux inhibition (fraction of control) in [14] is 0.01 (inactive). In addition, the differentiation response in test [16] is 14.9% (inactive).
In the case of `CC(=O)OCC[N+](C)(C)C`, the percent of DMSO control GFP in test [1] is 95.9% (inactive). Moreover, the GFP response vs DMSO was 116% (inactive) in test [2] and 83.6% (inactive) in test [4]. Moreover, the percent response of DMSO control in test [3] is 101% (inactive). Further, the GFP response, % of DMSO in test [5] is 105% (inactive). For the same molecule, in test [6], the double positive events was 61.2% and 60.9%. In addition, the vesicle binding response in test [6] is 178% (inactive) and 161% (inactive). Also, the inhibition in [7] was -20.7% (inactive) and 1.44% (inactive); in [11], -8.61% (inactive) and -2% (inactive); in test [15] it was 6% (inactive) and 10% (inactive). Further, in [8], the superoxide response (% of plate) is 90.4% (inactive) and 67.4% (inactive). For the same molecule, the aptamer binding inhibition in [9] was 4% (inactive) and 1% (inactive). In addition, the response in [10] is -3.17% (inactive) and -8.19% (inactive); in [12] it was 2.52% (inactive) and -3.48% (inactive). Further, the binding (% of control) in test [13] is 102% (inactive) and 106% (inactive). Further, the efflux inhibition (fraction of control) in test [14] is 0.09 (inactive) and 0 (inactive). For the same molecule, the differentiation response in [16] was 2.46% (inactive) and -2.03% (inactive).
As to `CN1CCCN(C(c2ccccc2)c2ccc(Cl)cc2)CC1` (stereo not given), the percent of DMSO control GFP in test [1] is 97.1% (inactive). Further, the GFP response vs DMSO is 102% (inactive) in [2] and 123% (inactive) in test [4]. Besides, in test [3], the percent response of DMSO control was 103% (inactive). Further, the GFP response, % of DMSO in [5] is 120% (inactive). Moreover, the double positive events in test [6] was 54.6%. The vesicle binding response in test [6] is 171% (inactive). Moreover, the results for the inhibition in test [7], in test [11] and in test [15] were 39.8% (inactive), -13.9% (inactive) and 2% (inactive), respectively. Besides, the superoxide response (% of plate) in [8] is 107% (inactive). Further, the aptamer binding inhibition in [9] was -14% (inactive). For the same molecule, the response in test [10] is 29.3% (inactive); in test [12], -5.79% (inactive). Further, the binding (% of control) in [13] is 107% (inactive). The efflux inhibition (fraction of control) in test [14] is 0.04 (inactive). The differentiation response in test [16] was -7.94% (inactive).
`CC(C)(S)[C@@H](N)C(=O)O`: the percent of DMSO control GFP in [1] was 97.8% (inactive). For the same molecule, the GFP response vs DMSO in test [2] was 109% (inactive); in [4], 101% (inactive). Further, the percent response of DMSO control in [3] was 87.2% (inactive). Besides, the GFP response, % of DMSO in [5] was 98.9% (inactive). The molecule also came in with a double positive events in [6] of 62.5%. For the same molecule, in test [6], the vesicle binding response was 177% (inactive). In addition, the inhibition in [7] was 0.94% (inactive); in test [11], -6.4% (inactive); in test [15], 5% (inactive). Further, the superoxide response (% of plate) in test [8] is 85% (inactive). Further, the aptamer binding inhibition in [9] was 6% (inactive). Also, the response in test [10] is 1.94% (inactive); in [12] it was 0.19% (inactive). For the same molecule, in test [13], the binding (% of control) was 98.2% (inactive). For the same molecule, the efflux inhibition (fraction of control) in test [14] was 0.08 (inactive). Further, in test [16], the differentiation response is 7.2% (inactive).
As for `COC(=O)c1cc(Br)c(=O)n(CCc2ccc(O)cc2)c1`, the percent of DMSO control GFP in test [1] was 95.2% (inactive). Further, the values for the GFP response vs DMSO in test [2] and in test [4] were 109% (inactive) and 123% (inactive), respectively. The percent response of DMSO control in test [3] was 93.9% (inactive). The GFP response, % of DMSO in test [5] was 99.7% (inactive). The double positive events in [6] came out at 57.8%. Further, the vesicle binding response in test [6] is 234% (inactive). Also, the inhibition is 6.4% (inactive) in [7], 4.99% (inactive) in test [11] and 8% (inactive) in test [15]. Besides, in [8], the superoxide response (% of plate) was 103% (inactive). The aptamer binding inhibition in [9] is 5% (inactive). The response in test [10] is -13.9% (inactive); in [12], -0.03% (inactive). In [13], the binding (% of control) was 96.8% (inactive). Also, in test [14], the efflux inhibition (fraction of control) was -0.17 (inactive). In addition, the differentiation response in [16] was -10.4% (inactive).
